Experimental data: PubChem BioAssay (NCATS)
Results filed as inconclusive are left out. Activity calls are given as the source filed them. Calls come from the whole dose curve; as a rule, active = well fitted inhibition curve with a large enough effect; inconclusive = small, poorly fitted or top-dose-only effect; inactive = no such curve, though single readings can be large or run the other way. Non-standard residues stand in square brackets, D forms with d. Residues, ends and D or L forms follow the SMILES beside them. *: point of attachment. Sta = CC(C)C[C@H](N)[C@@H](O)CC(=O)O; Isovaleryl = CC(C)CC(=O)*

assay: BET inhibitor-based combinations targeting novel dependencies in MECOM-rearranged (r) AML: MV-4-11 cell line (AID 2202233); details: MV-4-11 AML viability, CellTiter-Glo luminescence, 48 h; series mostly up to 46 µM; viability, % of control: at the top concentration; note: nearly all actives have a fitted effect of over 45% in size
Source text: Ecotropic viral insertion site 1 (EVI1) is located on chromosome 3q26.2 as part of the MECOM (MDS and EVI1 complex) locus. Under normal hematopoiesis, EVI1 is a regulator of hematopoietic stem cell maintenance and self-renewal and EVI1 levels decrease as the cells differentiate. In approximately 5-10% of de novo acute myeloid leukemia (AML) EVI1 is aberrantly expressed, including Chromosomal inv(3)(q21;q26.2) or t(3;3)(q21;q26.2) alterations (MECOM-r) that account for about 50% of AML with EVI1 overexpression 31. AMLs with high levels of EVI1 have a poor prognosis and an overall survival time averaging between 10-14 months. EVI1 overexpression confers resistance in leukemia cells, highlighting the need to develop new targeted therapies for EVI1 overexpressing AMLs. Here, we performed an unbiased chemical drug screening by evaluating the single agent activity of a collection of 2,480 oncology-focused, approved and investigational drugs (NCATS Mechanism Interrogation Plates, MIPE v5.0) against a panel of seven AML cell lines. These included four MECOM-r cell-lines (AML-191, AML-194, UCSD-AML1 and HNT-34) and three non-MECOM-r AMLs (MV4-11, OCI-AML3 and SET-2). Exploiting the mechanistic redundancy built in the library, we identified target-level sensitivities in MECOM-r AML cells and relative activity as compared to other AML subtypes.
A collection of 2480 mechanistically annotated dugs (MIPE v5.0) was used to screen four 3q26.2 rearranged AML cell lines and three non-3q26.2 rearranged AML cell lines. This library purposely exploits redundancy by including multiple inhibitors of key onco-targets, while simultaneously encompassing mechanistic diversity, targeting more than 800 distinct mechanisms of action. Briefly, cells were seeded in 5 uL of growth media using a Multidrop Combi dispenser into 1536 well white polystyrene tissue culture treated plates (Corning) at a density of 500cells/well. For each cell-line, for each of the 2480 drugs in MIPE v5.0 library, an 11-point dose curve was generated via a 1536 pin-tool. Plates were incubated for 48 hr at standard incubator conditions, covered by a stainless steel gasketed lid to prevent evaporation. Cell viability was determined by luminescence based, Cell Titer Glo assay (Promega). In detail, 3 uL of Cell Titer Glo were added to each well and plates were incubated at room temperature for 15 min with a stainless-steel lid in place. Luminescence readings were taken using a Viewlux (PerkinElmer) with a 2 s exposure time per plate. Compound dose-response curves were normalized to DMSO and empty well controls on each plate. Quantitative drug activity data from dose-response curves was determined utilizing area Under the Curve (AUC) and Z-transformed AUC (Z-AUC, a mean-centering transformation applied to each individual cell-line screened).
Potency is the fitted concentration of half-maximal effect.

SMILES	Potency	viability, % of control
CC[C@@](C)(Nc1ccnc(-c2c[nH]c3ncccc23)n1)C(=O)NCC(F)(F)F	14.8 µM (active)	
FC(F)(F)c1ccc(/C=C/c2nc(COc3ccc(CCCCn4ccnn4)cc3)co2)cc1	0.0295 µM (active)	
CCC(C)N(C)C(=O)c1cc2ccccc2c(-c2ccccc2Cl)n1 (stereo not given)		78.7% (inactive)
CNc1nc(C)nc(N[C@H]2CCC[C@@H](C(=O)NCc3ccc(C#N)cc3C(F)(F)F)C2)n1	16.6 µM (active)	
Cc1ccc(NC(=O)Nc2cc(C(F)(F)F)ccc2F)cc1Nc1ccc2c(c1)NC(=O)/C2=C\c1ccc[nH]1	16.6 µM (active)	
CC1CCC(n2c3cnccc3c3cnc(Nc4ccc5c(n4)CCN(C(=O)CO)C5)nc32)CC1 (stereo not given)	0.152 µM (active)	
NC(=O)OCC(COC(N)=O)c1ccccc1		118% (inactive)
Cc1cc(C)c(/C=C2\C(=O)Nc3ccccc32)[nH]1	0.742 µM (active)	
CC(C)CC(=O)N[C@H](C(=O)N[C@H](C(=O)N[C@@H](CC(C)C)[C@@H](O)CC(=O)N[C@@H](C)C(=O)N[C@@H](CC(C)C)[C@@H](O)CC(=O)O)C(C)C)C(C)C (Isovaleryl-VV[Sta]A[Sta]-OH)		120% (inactive)
Nc1ccccc1NC(=O)c1ccc(CNC(=O)OCc2cccnc2)cc1	1.48 µM (active)	
CCCOc1ccc(C(=O)OCCN(CC)CC)cc1N		100% (inactive)
CN1CCN(CCCN2c3ccccc3Sc3ccc(C(F)(F)F)cc32)CC1	20.9 µM (active)	
O=c1c(O)c(-c2ccc(O)c(O)c2)oc2cc(O)ccc12	2.63 µM (active)	
O=C(O)c1nc(=O)[nH]c(=O)[nH]1		139% [at 15.6 µM] (inactive)
CC(C)C(C)C=CC(C)C1CCC2C3=CC=C4CC(O)CCC4(C)C3CCC21C (stereo not given)		120% (inactive)
O=c1c(O)c(-c2ccc(O)cc2O)oc2cc(O)cc(O)c12		91.8% (inactive)
NC(=O)c1cccnc1		125% (inactive)
CC#C[C@]1(O)CC[C@H]2[C@@H]3CCC4=CC(=O)CCC4=C3[C@@H](c3ccc(N(C)C)cc3)C[C@@]21C	23.5 µM (active)	
Cc1ccccc1-n1c(Cn2nc(-c3cccc(O)c3)c3c(N)ncnc32)nc2cccc(C)c2c1=O	0.296 µM (active)	
COc1ccc(N(C)c2nc(C)nc3ccccc23)cc1	0.0105 µM (active)	

SMILES	Potency	viability, % of control
O=C(Nc1ccc(OC(F)(F)F)cc1)c1sccc1NCc1ccnc2ccccc12	6.61 µM (active)	
O=C(/C=C/c1cccc(S(=O)(=O)Nc2ccccc2)c1)NO	0.296 µM (active)	
CCCCS(=N)(=O)CCC(N)C(=O)O (stereo not given)	21.5 µM (active)	
CCOC(=O)c1ncn2c1CN(C)C(=O)c1cc(F)ccc1-2		99.9% (inactive)
C=CCn1c(=O)c2cnc(Nc3ccc(N4CCN(C)CC4)cc3)nc2n1-c1cccc(C(C)(C)O)n1	0.742 µM (active)	
Cc1ccccc1C(=O)c1ccc(Nc2ccc(Br)cc2N)cc1Cl	18.6 µM (active)	
NCCCCCC(=O)O		134% (inactive)
CCCn1c(=O)c2[nH]c(-c3cnn(Cc4cccc(C(F)(F)F)c4)c3)nc2n(CC)c1=O		115% (inactive)
O=P(O)(O)C(O)(Cc1cccnc1)P(=O)(O)O		132% (inactive)
COc1cc(Nc2ncc(F)c(Nc3ccc4c(n3)NC(=O)C(C)(C)O4)n2)cc(OC)c1OC	0.148 µM (active)	
CC(C)c1cc(C(=O)N2Cc3ccc(CN4CCN(C)CC4)cc3C2)c(O)cc1O	0.0742 µM (active)	
O=C(NCC(=O)N1CC[C@H](NC2CCC(O)(c3ccc(-c4ncccn4)cn3)CC2)C1)c1cccc(C(F)(F)F)c1 (stereo not given in full)	10.5 µM (active)	
NCCCC(N)(C(=O)O)C(F)F (stereo not given)		105% (inactive)
Cc1cnc(C(=O)O)c[n+]1[O-]		140% (inactive)
Nc1ccccc1NC(=O)c1ccc(CNc2nccc(-c3cccnc3)n2)cc1	0.662 µM (active)	
COc1cc(C(=O)NS(=O)(=O)c2ccccc2C)ccc1Cc1cn(C)c2ccc(NC(=O)OC3CCCC3)cc12		129% (inactive)
CCOc1cc2ncc(C#N)c(Nc3ccc(OCc4ccccn4)c(Cl)c3)c2cc1NC(=O)/C=C/CN(C)C	2.09 µM (active)	
O=c1c(-n2ccnn2)c[nH]n1-c1cc(N2CCOCC2)ncn1	20.9 µM (active)	
NC(=O)c1cnccn1		60.1% (inactive)
CCCc1nn(C)c2c(=O)[nH]c(-c3cc(S(=O)(=O)N4CCN(C)CC4)ccc3OCC)nc12		96.2% (inactive)
